Data: PubChem BioAssay
Calls of active or inactive are those of the source.

Legend:
[1] = optical density shifts of acrAB sulA E. coli – strain DRC41, OD650, 48 h, E. coli filamentation inducer project, primary screen (AID 1152); settings: higher = more signal, called active from +8 up or from −8 down;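 note: E. coli MC1000 strain DRC41 lacking acrAB efflux pump and sulA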
[2] = probe aLefty1 binding on compound microarray – biochemical, small-molecule microarray, 635/667 nm fluorescence, primary screen (AID 1153); settings: higher = more signal;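 note: score merges spot fluorescence with signal-to-noise ratio from the scanned slide images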
[3] = plasmodial surface anion channel blockers, osmotic lysis – cell-based, P. falciparum Indochina, OD700, 1 h, primary screen (AID 1154); settings: P. falciparum Indochina infected RBC osmotic lysis, higher = more signal, called active from +8 up or from −8 down
[4] = plasmodial surface anion channel blockers, osmotic lysis – cell-based, P. falciparum Indochina, OD700, 2 h, primary screen (AID 1155);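 note: lysis reports solute entry through the parasite surface anion channel PSAC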; settings: P. falciparum Indochina infected erythrocytes, higher = more signal, called active from +8 up or from −8 down
[5] = changes in parasitized red cell lysis, either direction – P. falciparum Indochina, OD700, 3 h, PSAC antagonist project, primary screen (AID 1156); settings: P. falciparum-infected erythrocytes, osmotic lysis, higher = more signal, called active from +8 up or from −8 down
[6] = plasmodial surface anion channel blockers, osmotic lysis – cell-based, P. falciparum Indochina, OD700, 18 h, primary screen (AID 1157); settings: P. falciparum Indochina infected erythrocytes, osmotic lysis OD700, 18 h; higher = more signal, called active from +8 up or from −8 down
[7] = S6 kinase pathway phospho-S6 level changes – cell-based, A549, cytoblot, luminescence, serum-stimulated, primary screen (AID 1158); settings: 5 h, higher = more signal;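 note: serum-stimulated A549 lung adenocarcinoma cells; signal is phosphorylated S6 detected by cytoblot immunostaining with HRP secondary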
[8] = molecular target: NADPH oxidase 2 (Homo sapiens) (UniProt P04839); experiment: compounds shifting NOX2 Amplex Red fluorescence – cell-based, HEK293-NOX2, PMA-stimulated, NOX inhibitor project, primary screen (AID 1159); settings: 45 min, higher = more signal, called active from +8 up or from −8 down; note: test concentration not given here
[9] = molecular target: NADPH oxidase 4 (Homo sapiens) (UniProt Q9NPH5); experiment: compounds shifting NOX4 Amplex Red fluorescence – cell-based, HEK293-NOX4, tetracycline-induced, NOX inhibitor project, primary screen (AID 1160); settings: HEK293-NOX4, Amplex Red H2O2 fluorescence, 45 min; higher = more signal, called active from +8 up or from −8 down
[10] = molecular target: NADPH oxidase 5 (Homo sapiens) (UniProt Q96PH1); experiment: compounds shifting NOX5 Amplex Red fluorescence – cell-based, HEK293-NOX5, NOX inhibitor project, primary screen (AID 1161); settings: HEK293-NOX5, ionomycin, 45 min, higher = more signal
[11] = compound effects on lung adenocarcinoma cell viability – A549, calcein-AM fluorescence, 48 h, basal, profiling panel (AID 1162); settings: higher = more signal; note: test concentration not given here
[12] = compound effects on differentiated 3T3-L1 adipocyte viability – cell-based, 3T3-L1 adipocytes, calcein-AM fluorescence, 48 h, basal, profiling panel (AID 1163); settings: 3T3-L1 adipocytes viability, higher = more signal; note: test concentration not given here
[13] = compound effects on hepatocellular carcinoma cell viability – HepG2, calcein-AM fluorescence, 48 h, basal, profiling panel (AID 1164); settings: higher = more signal; note: test concentration not given here
[14] = compound effects on multiple myeloma cell viability – MM1S, calcein-AM fluorescence, 48 h, basal, profiling panel (AID 1165); settings: higher = more signal;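 note: viability of MM1S multiple myeloma cells under basal unstimulated conditions; test concentration not given here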
[15] = calcein-AM signal in unstimulated myeloma cells – cell-based, calcein-AM fluorescence, 48 h, PK04 Diversity Set, profiling panel (AID 1166); settings: RPMI8226 myeloma viability, higher = more signal;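 note: cells grown under basal conditions without added stimulus; test concentration not given here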
[16] = JC-1 mitochondrial signal, unstimulated HepG2 cells – cell-based, JC-1 fluorescence, 24 h, 100 nL compound, profiling panel (AID 1167); settings: HepG2 mitochondrial potential, higher = more signal; note: test concentration not given here
[17] = JC-1 mitochondrial signal, unstimulated adipocytes – cell-based, JC-1 fluorescence, 3T3-L1 adipocytes, 24 h, 100 nL compound, profiling panel (AID 1168); settings: JC-1 mitochondrial fluorescence, higher = more signal, called active from +8 up or from −8 down; note: test concentration not given here
[18] = JC-1 mitochondrial signal, unstimulated myeloma cells – cell-based, JC-1 fluorescence, RPMI8226, 24 h, 100 nL compound, profiling panel (AID 1169); settings: JC-1 mitochondrial potential fluorescence, higher = more signal; note: test concentration not given here
[19] = JC-1 mitochondrial signal, unstimulated MM1S myeloma – cell-based, JC-1 fluorescence, 24 h, 100 nL compound, profiling panel (AID 1170); settings: MM1S mitochondrial potential, higher = more signal; note: test concentration not given here
[20] = resazurin metabolic signal in A549 cells – cell-based, resazurin fluorescence, 24 h, PK04 Diversity Set, profiling panel (AID 1171); settings: A549 viability, higher = more signal, called active from +8 up or from −8 down; note: test concentration not given here

NADPH oxidase 2 (Homo sapiens), sequence (P04839 whole entry, looked up): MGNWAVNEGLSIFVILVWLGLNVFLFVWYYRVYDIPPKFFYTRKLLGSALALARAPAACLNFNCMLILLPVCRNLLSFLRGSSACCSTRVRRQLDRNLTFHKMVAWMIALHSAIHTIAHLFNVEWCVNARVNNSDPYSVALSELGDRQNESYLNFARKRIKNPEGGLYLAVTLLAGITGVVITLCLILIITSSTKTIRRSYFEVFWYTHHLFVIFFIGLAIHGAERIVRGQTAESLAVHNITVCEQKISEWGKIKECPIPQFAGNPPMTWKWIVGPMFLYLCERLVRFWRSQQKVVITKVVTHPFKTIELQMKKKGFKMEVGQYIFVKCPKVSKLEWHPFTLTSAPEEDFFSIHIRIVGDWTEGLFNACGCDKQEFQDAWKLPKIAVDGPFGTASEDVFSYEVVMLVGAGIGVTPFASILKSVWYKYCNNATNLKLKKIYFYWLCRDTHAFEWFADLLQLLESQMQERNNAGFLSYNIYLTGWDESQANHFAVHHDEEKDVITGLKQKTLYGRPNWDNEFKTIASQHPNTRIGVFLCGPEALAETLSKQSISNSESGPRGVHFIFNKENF
NADPH oxidase 4 (Homo sapiens), sequence (Q9NPH5 whole entry, looked up): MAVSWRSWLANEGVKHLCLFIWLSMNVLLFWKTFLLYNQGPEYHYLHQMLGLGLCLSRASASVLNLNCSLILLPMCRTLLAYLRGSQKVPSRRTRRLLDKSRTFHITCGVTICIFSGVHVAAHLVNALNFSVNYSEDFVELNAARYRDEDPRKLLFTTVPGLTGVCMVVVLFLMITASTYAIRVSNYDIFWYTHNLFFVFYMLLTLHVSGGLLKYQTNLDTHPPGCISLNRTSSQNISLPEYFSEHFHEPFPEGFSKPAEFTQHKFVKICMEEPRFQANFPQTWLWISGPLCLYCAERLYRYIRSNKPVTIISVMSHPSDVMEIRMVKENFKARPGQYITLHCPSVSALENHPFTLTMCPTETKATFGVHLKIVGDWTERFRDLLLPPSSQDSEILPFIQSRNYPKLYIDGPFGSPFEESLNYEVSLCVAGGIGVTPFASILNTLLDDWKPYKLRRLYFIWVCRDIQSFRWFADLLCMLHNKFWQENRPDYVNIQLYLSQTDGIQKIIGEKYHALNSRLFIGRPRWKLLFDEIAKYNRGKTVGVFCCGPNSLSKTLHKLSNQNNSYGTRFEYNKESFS
NADPH oxidase 5 (Homo sapiens), sequence (Q96PH1 whole entry, looked up): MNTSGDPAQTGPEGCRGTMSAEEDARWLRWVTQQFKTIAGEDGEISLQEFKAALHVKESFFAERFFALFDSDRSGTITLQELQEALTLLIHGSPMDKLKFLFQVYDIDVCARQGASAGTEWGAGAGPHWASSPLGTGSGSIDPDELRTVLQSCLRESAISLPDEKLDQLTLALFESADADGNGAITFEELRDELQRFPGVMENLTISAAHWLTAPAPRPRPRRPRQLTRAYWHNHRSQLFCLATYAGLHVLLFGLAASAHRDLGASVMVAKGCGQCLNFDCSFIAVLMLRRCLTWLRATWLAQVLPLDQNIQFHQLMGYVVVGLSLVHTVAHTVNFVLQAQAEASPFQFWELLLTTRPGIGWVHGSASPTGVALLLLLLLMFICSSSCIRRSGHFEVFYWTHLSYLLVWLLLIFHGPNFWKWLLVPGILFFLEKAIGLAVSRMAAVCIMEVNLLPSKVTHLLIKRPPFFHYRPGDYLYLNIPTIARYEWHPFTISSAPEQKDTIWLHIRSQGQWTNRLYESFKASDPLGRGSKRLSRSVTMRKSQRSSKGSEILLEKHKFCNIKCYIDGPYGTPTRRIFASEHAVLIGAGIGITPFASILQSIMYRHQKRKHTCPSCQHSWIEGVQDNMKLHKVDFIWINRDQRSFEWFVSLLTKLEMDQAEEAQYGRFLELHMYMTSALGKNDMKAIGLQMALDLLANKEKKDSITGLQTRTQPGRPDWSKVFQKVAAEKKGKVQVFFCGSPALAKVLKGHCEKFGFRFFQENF

Structure (SMILES)	z-score [1]	composite z-score [2]	z-score [3]	z-score [4]	z-score [5]	z-score [6]	z-score [7]	z-score [8]	z-score [9]	z-score [10]	z-score [11]	z-score [12]	z-score [13]	z-score [14]	z-score [15]	z-score [16]	z-score [17]	z-score [18]	z-score [19]	z-score [20]
COc1ccc(C(O)C2C=CC3C(=O)N(Cc4ccccc4)C(=O)C3N2n2cnnc2)c2ccccc12 (stereo not given)	-0.855 (inactive)	0.425	0.782 (inactive)	-0.11 (inactive)	1.57 (inactive)	-1.58 (inactive)	2.01	-2.98 (inactive)	-0.674 (inactive)	-3.65	0.0609	0.936	0.0591	0.405	-1.34	-0.722	0.895 (inactive)	-0.992	-0.129	-0.96 (inactive)
O=C(O)[C@H]1C[C@H]2C(=O)N3CCC[C@H]3C(=O)N2[C@H]1c1cccc(OCCO)c1	0.71 (inactive)	-0.017	6.65 (inactive)	1.08 (inactive)	-1.69 (inactive)	0.619 (inactive)	0.557	-0.117 (inactive)	-0.0548 (inactive)	1.24	1.67	-0.156	0.601	0.792	-0.8	1.96	-0.652 (inactive)	-0.77	-0.568	1.04 (inactive)
O=C(N1CCCCC1)[C@@]1(Cc2ccccc2)COC(c2ccc(OCCCO)cc2)=N1	0.436 (inactive)	0.461	20.9 (active)	3.44 (inactive)	1.32 (inactive)	0.42 (inactive)	-0.666	-4.59 (inactive)	-0.936 (inactive)	-2.26	-1.14	0.675	-0.159	-3.14	-1.77	-2.33	0.987 (inactive)	-1.08	-0.923	1.68 (inactive)
Cc1ccc(S[C@]2(C(=O)O)CC(=O)N(Cc3ccccc3Cl)[C@@H]2c2ccc(CO)cc2)cc1	0.33 (inactive)	-0.112	2.67 (inactive)	-0.185 (inactive)	0.825 (inactive)	0.55 (inactive)	0.227	0.646 (inactive)	-1.5 (inactive)	0.432	0.322	0.152	-0.0394	-0.217	-1.44	-0.0706	-0.672 (inactive)	-0.509	1.37	-0.462 (inactive)
CC(C)C(=C=CC[C@H](O)c1ccc(OCCO)cc1)C[C@H](O)c1cc(Cl)cc(Cl)c1O	0.049 (inactive)	0.121	19.4 (active)	3.7 (inactive)	1.44 (inactive)	1.24 (inactive)	-0.173	0.532 (inactive)	-0.473 (inactive)	-1.36	0.648	0.831	-0.627	-3.41	-3.74	-1.77	-0.132 (inactive)	-0.124	-0.66	0.885 (inactive)
COc1c(C)cc(-c2cc3c(c(Cc4ccccc4)n2)[Si](C(C)C)(C(C)C)OC3)cc1C	-1.01 (inactive)	0.0004	0.613 (inactive)	-0.172 (inactive)	0.249 (inactive)	0.189 (inactive)	-0.671	-0.233 (inactive)	0.243 (inactive)	0.152	-0.983	-1.44	0.269	-0.418	-0.0095	-1	-0.737 (inactive)	0.0185	-0.00287	-0.124 (inactive)
CCOC(=O)C[C@H]1[C@H](OC(=O)c2ccccc2-c2ccccc2)[C@@H](NC(=O)CC(C)C)c2cc(OCCCO)ccc2N1C(=O)c1ccc2ccccc2n1	-0.518 (inactive)	-0.192	11.9 (active)	1.64 (inactive)	-0.0722 (inactive)	0.598 (inactive)	-0.577	-0.274 (inactive)	1.15 (inactive)	1.51	0.375	0.556	0.2	-1.32	-2.05	0.851	-0.0831 (inactive)	-0.537	0.32	-0.109 (inactive)
CCCCN1CC=CC23O[C@@H]4C=CCOC(=O)[C@@H]4[C@H]2C(=O)N(C(C)CO)[C@@H]3C1=O (stereo not given in full)	-0.65 (inactive)	-0.045	0.596 (inactive)	-0.404 (inactive)	0.436 (inactive)	0.111 (inactive)	-0.163	0.953 (inactive)	0.56 (inactive)	1.51	-0.406	0.434	-0.208	0.638	0.0934	-1.02	-1.98 (inactive)	-0.768	-0.0859	-0.384 (inactive)
C[C@]1(C(=O)NC2CC2)c2ccccc2C(=O)N(Cc2ccc(OC(F)(F)F)cc2)[C@H]1c1ccc(CO)cc1	0.323 (inactive)	-0.0186	3.33 (inactive)	0.258 (inactive)	4.64 (inactive)	0.0105 (inactive)	-0.111	0.264 (inactive)	0.731 (inactive)	0.138	-0.176	-0.138	0.415	-0.105	0.142	2.32	-0.116 (inactive)	0.917	-0.316	0.306 (inactive)
